In PubChem BioAssay (Tox21) one finds outcome and Potency data, which are given here for ten compounds.

Inconclusive results are not listed. The source made the active and inactive calls. Unless noted, calls come from the whole dose curve; as a rule, active = well fitted curve in the direction sought with a large enough effect in the repeat runs; inconclusive = weak or mixed curves; inactive = no such curve, though single readings can be large; an effect the other way counts as inactive or inconclusive.

Test [1] is described as follows: qHTS assay to test for compound auto fluorescence at 535 nm (green) in HEK293 cells (AID 720680).
Test [2] in a line: qHTS assay to test for compound auto fluorescence at 460 nm (blue) in HEK293 cell free culture (AID 720681). Put shortly: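 Compounds were added to cell-free DMEM with 10% FBS and fluorescence read directly. The blue channel used 405 nm excitation and 460 nm emission, with triamterene as the reference fluorophore.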
The nature of test [3]: qHTS assay to test for compound auto fluorescence at 535 nm (green) in HEK293 cell free culture (AID 720682). Put shortly: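 Using fluorescein as calibrant, autofluorescence was quantified at 485/535 nm in cell-free DMEM containing 10% FBS after pintool addition of compound or vehicle.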
The nature of test [4]: qHTS assay to test for compound auto fluorescence at 590 nm (red) in HEK293 cell free culture (AID 720683). Put shortly: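 Cell-free wells of DMEM with 10% FBS received compound, and intrinsic fluorescence was read at excitation/emission 540/590 nm. Values expressed as equivalence to Rose Bengal sodium.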
The nature of test [5]: qHTS assay to test for compound auto fluorescence at 590 nm (red) in HepG2 cell free culture (AID 720684). The method in brief: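 Compounds are added to culture medium (MEM, 10% FBS) lacking cells, then fluorescence is read at excitation 540 nm, emission 590 nm, with Rose Bengal sodium as the equivalency standard.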
Test [6] in a line: qHTS assay to test for compound auto fluorescence at 460 nm (blue) in HepG2 cell free culture (AID 720685). The method in brief:
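Compound (23 nL) or DMSO pinned into cell-free MEM with 10% FBS; blue fluorescence read at 405/460 nm excitation/emission, expressed as auto-fluorescence equivalency to triamterene.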

Test [7] in a line: qHTS assay to test for compound auto fluorescence at 535 nm (green) in HepG2 cell free culture (AID 720686).
Test [8] in a line: qHTS assay to test for compound auto fluorescence at 460 nm (blue) in HepG2 cells (AID 720687). Put shortly:
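HepG2 cells in MEM with 10% FBS, attached overnight at 37 C, were exposed to compound or DMSO for 1 hr at 37 C, 5% CO2. Blue fluorescence was read at 405/460 nm, with triamterene as reference fluorophore.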

A short description of test [9]: qHTS assay to identify small molecule antagonists of the glucocorticoid receptor (GR) signaling pathway - cell viability counter screen (AID 720693). Note: nearly all actives have a fitted effect of over 55% in size.
The nature of test [10]: qHTS assay for identifying genotoxic compounds that show differential cytotoxicity against isogenic chicken DT40 cell lines with known DNA damage response pathways - wild type cell line (AID 743012). Note: nearly all actives have a fitted effect of over 60% in size. Put shortly: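 Using parental DT40 (300 cells/well), compounds delivered in DMSO incubate 40 h at 37 C/5% CO2. CellTiter-Glo reagent then stands 30 min at room temperature, and luminescence gives cell viability.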

Test [11] is described as follows: qHTS assay for identifying genotoxic compounds that show differential cytotoxicity against isogenic chicken DT40 cell lines with known DNA damage response pathways - Rev3 mutant cell line (AID 743014). Note: nearly all actives have a fitted effect of over 55% in size. Note: potency is the fitted concentration of half-maximal effect.
Test [12] is described as follows: qHTS assay for identifying genotoxic compounds that show differential cytotoxicity against isogenic chicken DT40 cell lines with known DNA damage response pathways - Rad54/Ku70 mutant cell line (AID 743015). Note: nearly all actives have a fitted effect of over 60% in size. Note: potency is the fitted concentration of half-maximal effect.
The nature of test [13]: qHTS assay to identify small molecule antagonists of the androgen receptor (AR) signaling pathway - cell viability counter screen (AID 743033; note: nearly all actives have a fitted effect of over 45% in size).
Test [14] is described as follows: qHTS assay to identify small molecule antagonists of the androgen receptor (AR) signaling pathway using the MDA cell line - cell viability counter screen (AID 743041; note: nearly all actives have a fitted effect of over 45% in size). The method in brief:
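Same-well cytotoxicity was assessed by CellTiter-Fluor in MDA-kb2 AR-luc cells after 16 h of compound treatment under R1881 agonism.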

For test [15], the target named is Androgen receptor (Homo sapiens) (UniProt P10275). The test is described as follows: qHTS assay to identify small molecule antagonists of the androgen receptor (AR) signaling pathway (AID 743035; active = well fitted inhibition curve with a large enough effect in the signal ratio in the repeat runs, not every such curve was filed as active; the % refers to the signal ratio). Put shortly:
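Using qHTS, AR-UAS-bla GripTite HEK293 cells received compound, then R1881, and were cultured 16 h at 37C/5% CO2 before a 2 h room-temperature LiveBLAzer B/G FRET substrate step and fluorescence measurement.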

Test [16] has the same target. The test is described as follows: qHTS assay to identify small molecule agonists of the androgen receptor (AR) signaling pathway (AID 743036; active = well fitted activation curve with a large enough effect in the signal ratio in the repeat runs, with a control signal flat, not every such curve was filed as active; the % refers to the signal ratio). Put shortly:
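In this Tox21 qHTS, 2,000 HEK293 AR-bla cells per well were incubated with compounds for 16 h at 37C and 5% CO2. Fluorescence intensity was recorded 2 h after adding LiveBLAzer B/G FRET substrate at room temperature.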

Test [17] shares this target. The test is described as follows: qHTS assay to identify small molecule agonists of the androgen receptor (AR) signaling pathway using the MDA cell line (AID 743040; note: nearly all actives have a fitted effect of over 20% in size). Put shortly: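 Human breast carcinoma MDA-kb2 reporter cells (MMTV-luc, AR/GR elements) were treated for 16 h at 37C in 0% CO2 following a 5 h settling period. Signal was quantified by ONE-Glo luminescence.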

The target is the same in test [18]. The experiment in a line: qHTS assay to identify small molecule antagonists of the androgen receptor (AR) signaling pathway using the MDA cell line (AID 743042; note: nearly all actives have a fitted effect of over 55% in size). The method in brief: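 MDA-kb2 breast carcinoma cells carrying MMTV-luciferase (AR/GR responsive) were co-treated with compounds and the agonist R1881 for 16 h at 37C. Inhibition read as ONE-Glo luminescence; CellTiter-Fluor fluorescence measured in parallel for cytotoxicity.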

Test [19] addresses Glucocorticoid receptor (Homo sapiens) (UniProt P04150). The test is described as follows: qHTS assay to identify small molecule agonists of the glucocorticoid receptor (GR) signaling pathway (AID 720691; active = well fitted activation curve with a large enough effect in the signal ratio in the repeat runs, not every such curve was filed as active; the % refers to the signal ratio). The method in brief: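 Reporter read-out: fluorescence intensity following 2 h room-temperature LiveBLAzer B/G FRET substrate loading. Prior step: GR-bla HeLa cells held 4 h, then treated 18 h at 37 C.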

The target is the same in test [20]. The experiment in a line: qHTS assay to identify small molecule antagonists of the glucocorticoid receptor (GR) signaling pathway (AID 720692; active = well fitted inhibition curve with a large enough effect in the signal ratio in the repeat runs, not every such curve was filed as active; the % refers to the signal ratio). The method in brief:
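Dexamethasone (5 nM final) stimulated a stably integrated GRE-beta-lactamase reporter in HeLa cells during 18 h co-incubation with compounds; signal was quantified as fluorescence intensity of B/G FRET substrate after 2 h.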

Chain of Androgen receptor (Homo sapiens) (P10275 whole entry, looked up): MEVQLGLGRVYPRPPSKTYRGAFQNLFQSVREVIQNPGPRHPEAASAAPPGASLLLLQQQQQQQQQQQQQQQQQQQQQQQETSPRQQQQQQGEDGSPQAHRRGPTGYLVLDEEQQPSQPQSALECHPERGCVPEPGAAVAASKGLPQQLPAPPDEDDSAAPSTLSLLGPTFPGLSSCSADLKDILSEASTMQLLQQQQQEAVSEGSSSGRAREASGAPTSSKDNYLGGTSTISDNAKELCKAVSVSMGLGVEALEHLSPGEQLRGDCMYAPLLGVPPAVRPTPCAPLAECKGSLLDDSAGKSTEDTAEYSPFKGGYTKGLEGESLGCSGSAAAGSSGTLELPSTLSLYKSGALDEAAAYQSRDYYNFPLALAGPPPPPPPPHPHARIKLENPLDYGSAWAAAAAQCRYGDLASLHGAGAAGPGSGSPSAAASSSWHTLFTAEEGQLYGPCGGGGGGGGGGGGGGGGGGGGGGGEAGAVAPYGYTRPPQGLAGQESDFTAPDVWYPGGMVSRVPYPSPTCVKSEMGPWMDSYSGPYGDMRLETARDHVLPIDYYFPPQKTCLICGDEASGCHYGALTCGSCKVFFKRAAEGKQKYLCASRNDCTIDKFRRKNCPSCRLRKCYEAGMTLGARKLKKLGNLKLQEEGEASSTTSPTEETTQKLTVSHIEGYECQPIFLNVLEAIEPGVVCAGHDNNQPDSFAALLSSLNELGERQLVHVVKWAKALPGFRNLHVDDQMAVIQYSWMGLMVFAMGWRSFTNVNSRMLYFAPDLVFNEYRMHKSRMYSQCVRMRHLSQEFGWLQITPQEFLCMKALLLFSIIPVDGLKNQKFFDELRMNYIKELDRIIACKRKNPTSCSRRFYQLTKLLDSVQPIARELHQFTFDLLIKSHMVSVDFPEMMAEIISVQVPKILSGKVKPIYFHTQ
Chain of Glucocorticoid receptor (Homo sapiens) (P04150 whole entry, looked up): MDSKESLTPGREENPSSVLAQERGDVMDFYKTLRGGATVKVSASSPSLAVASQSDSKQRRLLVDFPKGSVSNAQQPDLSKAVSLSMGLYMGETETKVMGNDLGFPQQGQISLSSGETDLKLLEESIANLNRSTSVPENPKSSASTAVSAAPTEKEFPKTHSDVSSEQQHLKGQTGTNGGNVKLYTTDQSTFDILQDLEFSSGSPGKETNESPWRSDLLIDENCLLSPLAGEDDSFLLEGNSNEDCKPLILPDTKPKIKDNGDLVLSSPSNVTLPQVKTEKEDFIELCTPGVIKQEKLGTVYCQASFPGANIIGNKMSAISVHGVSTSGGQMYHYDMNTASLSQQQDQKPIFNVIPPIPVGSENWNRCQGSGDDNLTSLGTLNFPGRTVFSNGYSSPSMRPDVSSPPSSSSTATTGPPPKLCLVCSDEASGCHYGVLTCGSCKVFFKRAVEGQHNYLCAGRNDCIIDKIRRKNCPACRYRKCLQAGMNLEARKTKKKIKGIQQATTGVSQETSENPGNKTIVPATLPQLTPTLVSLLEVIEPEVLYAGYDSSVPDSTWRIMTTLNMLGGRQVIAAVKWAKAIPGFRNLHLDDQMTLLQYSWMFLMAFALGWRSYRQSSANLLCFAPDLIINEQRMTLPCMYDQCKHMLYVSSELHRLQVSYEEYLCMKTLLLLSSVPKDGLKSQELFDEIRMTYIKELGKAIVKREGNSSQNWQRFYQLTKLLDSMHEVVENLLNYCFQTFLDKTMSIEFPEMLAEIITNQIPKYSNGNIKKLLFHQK

As to `N#Cc1c(Cl)cccc1Cl`, the call in test [1], in test [2], in test [3], in [4], in test [5] and in test [6] was inactive. In addition, the compound was classed as inactive in [7] and in test [8]. The Potency result in test [9], in [10], in test [11], in test [12], in test [13] and in test [14] was “inactive” in each case.

With `CCCCOP(=O)(O)OCCCC`, the result in [1], in test [2], in test [3], in test [4], in test [5] and in test [6] was inactive. Further, the result in [7], in [8], in test [16] and in test [18] was inactive. Further, the Potency entry in test [9], in [10], in test [11], in test [12], in [13] and in [15] was “inactive” in each case. The Potency result in test [17] and in test [14] was “inactive” each time.

On to `CC(N)=S`, for which the compound was classed as inactive in [1], in test [2], in [3], in [4], in test [5] and in test [6]. For the same compound, the compound was called inactive in test [7] and in test [8]. Further, the Potency result in [9], in test [10], in test [11], in test [12], in test [13] and in [14] was “inactive” each time.

Take `N#CCNCC#N`: the result in test [1], in [2], in [3], in test [4], in test [5] and in [6] was inactive. Further, the result in test [7] and in [8] was inactive. Moreover, the Potency entry in test [9], in test [11], in [12], in [13] and in test [14] was “inactive” each time.

Take `NC(=O)c1cc([N+](=O)[O-])cc([N+](=O)[O-])c1`: the result in test [1], in [2], in [3], in test [4], in [5] and in test [6] was inactive. In addition, the call in [7] and in [8] was inactive. For the same compound, the Potency result in test [9], in test [11], in [12], in [13] and in test [14] was “inactive” throughout.

Take `COc1cccc(C(=O)NN(C(=O)c2cc(C)cc(C)c2)C(C)(C)C)c1C`: the compound was called inactive in test [1], in test [2], in [3], in test [4], in [5] and in test [6]. The outcome in test [7] and in test [8] was inactive. Besides, the Potency entry in [9] and in test [13] was “inactive” throughout. In addition, the Potency in test [11] is 68.6 µM (active); in test [12], 61.1 µM (active).

As to `CSc1nc(N=[N+]=[N-])nc(NC(C)C)n1`, the call in test [1], in test [2], in test [3], in test [4], in test [5] and in test [6] was inactive. Also, the compound was classed as inactive in [7] and in test [8]. Further, the Potency result in test [9], in test [13] and in [14] was “inactive” throughout. Also, the Potency in test [11] was 61.1 µM (active).

For the compound `CC(=O)C(Cl)Cl`, the compound was classed as inactive in test [1], in test [3], in test [4], in [5], in [6] and in test [7]. Further, the result in [8] and in test [19] was inactive. In addition, the Potency entry in test [20], in test [9], in [10], in test [11], in test [12] and in test [13] was “inactive” throughout. In [14], the Potency entry was “inactive”.

For `CC1=NNC(=O)N(/N=C/c2cccnc2)C1`, the result in test [1], in test [2], in test [3], in test [4], in test [5] and in test [6] was inactive. Besides, the outcome in test [7] and in test [8] was inactive. In addition, the Potency result in test [9], in test [12], in test [13] and in [14] was “inactive” throughout.

For the compound `N#CCCC#N`, the compound was called inactive in test [1], in [2], in test [3], in [4], in test [5] and in [6]. Moreover, the compound was classed as inactive in test [7] and in test [8]. Moreover, the Potency entry in test [11], in [12], in test [13] and in test [14] was “inactive” throughout.
